Assay in all cases: PBM; 200 nM protein, PBS
Conditions in all cases: dsDNA, one strand shown

Test [1] addresses HESX1 (Homo sapiens, UniProt Q9UBX0 95-180, R165K).
The target of test [2] is SHOX (Homo sapiens, UniProt O15266 103-189).
Test [3] has as its target ALX4 (Homo sapiens, UniProt Q9H161 200-286, Q225E).
In test [4] the target is HESX1 (Homo sapiens, UniProt Q9UBX0 95-180).
The target of test [5] is MSX2 (Homo sapiens, UniProt P35548 130-214, R199I).
For test [6], the target named is ALX1 (Homo sapiens, UniProt Q15699 118-204, L144V).
Chain of ALX1 (Homo sapiens, UniProt Q15699 118-204, L144V) (Q15699 118-204 L144V): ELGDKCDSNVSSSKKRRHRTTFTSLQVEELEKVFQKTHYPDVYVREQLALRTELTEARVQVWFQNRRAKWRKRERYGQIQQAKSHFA
Test [7] concerns the target ALX3 (Homo sapiens, UniProt O95076 139-225, N203Q).
Test [8] addresses SHOX (Homo sapiens, UniProt O15266 103-189, R173C).
Test [9] addresses ALX1 (Homo sapiens, UniProt Q15699 118-204, L144R).
For test [10], the target named is ALX3 (Homo sapiens, UniProt O95076 139-225).
Chain of ALX3 (Homo sapiens, UniProt O95076 139-225) (O95076 139-225): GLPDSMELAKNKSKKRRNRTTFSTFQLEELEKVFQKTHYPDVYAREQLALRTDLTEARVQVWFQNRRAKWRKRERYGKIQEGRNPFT
The target in test [11] is PROP1 (Homo sapiens, UniProt O75360 56-141).
Chain of PROP1 (Homo sapiens, UniProt O75360 56-141) (O75360 56-141): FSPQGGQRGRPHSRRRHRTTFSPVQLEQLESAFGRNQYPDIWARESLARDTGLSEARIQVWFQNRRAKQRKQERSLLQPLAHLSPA
Test [12] has as its target HESX1 (Homo sapiens, UniProt Q9UBX0 95-180, R109Q).
The target of test [13] is PROP1 (Homo sapiens, UniProt O75360 56-141, R99H).
Chain of PROP1 (Homo sapiens, UniProt O75360 56-141, R99H) (O75360 56-141 R99H): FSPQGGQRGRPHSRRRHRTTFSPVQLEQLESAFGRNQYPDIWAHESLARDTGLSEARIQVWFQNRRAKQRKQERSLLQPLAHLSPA
Test [14] has as its target ALX3 (Homo sapiens, UniProt O95076 139-225, L168Q).
Test [15] concerns the target HESX1 (Homo sapiens, UniProt Q9UBX0 95-180, P111T).
Test [16] addresses ALX3 (Homo sapiens, UniProt O95076 139-225, L168V).
Test [17] deals with PROP1 (Homo sapiens, UniProt O75360 56-141, F88S).
Chain of PROP1 (Homo sapiens, UniProt O75360 56-141, F88S) (O75360 56-141 F88S): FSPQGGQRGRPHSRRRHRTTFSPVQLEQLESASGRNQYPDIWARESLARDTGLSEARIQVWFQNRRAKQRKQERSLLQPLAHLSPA
For test [18], the target named is HESX1 (Homo sapiens, UniProt Q9UBX0 95-180, F115L).
Chain of HESX1 (Homo sapiens, UniProt Q9UBX0 95-180, F115L) (Q9UBX0 95-180 F115L): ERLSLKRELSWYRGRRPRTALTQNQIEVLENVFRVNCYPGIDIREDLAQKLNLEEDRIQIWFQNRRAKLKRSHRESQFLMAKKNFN
The target of test [19] is ALX1 (Homo sapiens, UniProt Q15699 118-204).
Chain of ALX1 (Homo sapiens, UniProt Q15699 118-204) (Q15699 118-204): as the sequence (Q15699 118-204 L144V) above, with V27L counted along it
Test [20] deals with ALX3 (Homo sapiens, UniProt O95076 139-225, N203S).
Chain of ALX3 (Homo sapiens, UniProt O95076 139-225, N203S) (O95076 139-225 N203S): as the sequence (O95076 139-225) above, with N65S counted along it

Chain of HESX1 (Homo sapiens, UniProt Q9UBX0 95-180, P111T) (Q9UBX0 95-180 P111T): as the sequence (Q9UBX0 95-180 F115L) above, with P17T, L21F counted along it
Chain of MSX2 (P35548 130-214 R199I): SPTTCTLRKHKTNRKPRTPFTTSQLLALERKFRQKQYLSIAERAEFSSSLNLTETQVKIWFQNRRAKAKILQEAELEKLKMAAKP
Chain of HESX1 (Homo sapiens, UniProt Q9UBX0 95-180, R165K) (Q9UBX0 95-180 R165K): as the sequence (Q9UBX0 95-180 F115L) above, with L21F, R71K counted along it
Chain of ALX1 (Homo sapiens, UniProt Q15699 118-204, L144R) (Q15699 118-204 L144R): as the sequence (Q15699 118-204 L144V) above, with V27R counted along it
Chain of SHOX (Homo sapiens, UniProt O15266 103-189) (O15266 103-189): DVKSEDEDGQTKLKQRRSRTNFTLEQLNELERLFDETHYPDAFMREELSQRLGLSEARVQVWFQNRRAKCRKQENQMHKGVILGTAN
Chain of ALX3 (Homo sapiens, UniProt O95076 139-225, L168V) (O95076 139-225 L168V): as the sequence (O95076 139-225) above, with L30V counted along it
Chain of ALX4 (Q9H161 200-286 Q225E): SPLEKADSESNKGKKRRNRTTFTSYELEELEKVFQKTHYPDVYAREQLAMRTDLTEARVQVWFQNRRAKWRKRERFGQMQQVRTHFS
Chain of SHOX (Homo sapiens, UniProt O15266 103-189, R173C) (O15266 103-189 R173C): as the sequence (O15266 103-189) above, with R71C counted along it
Chain of HESX1 (Homo sapiens, UniProt Q9UBX0 95-180, R109Q) (Q9UBX0 95-180 R109Q): as the sequence (Q9UBX0 95-180 F115L) above, with R15Q, L21F counted along it
Chain of ALX3 (Homo sapiens, UniProt O95076 139-225, N203Q) (O95076 139-225 N203Q): as the sequence (O95076 139-225) above, with N65Q counted along it
Chain of HESX1 (Homo sapiens, UniProt Q9UBX0 95-180) (Q9UBX0 95-180): as the sequence (Q9UBX0 95-180 F115L) above, with L21F counted along it
Chain of ALX3 (Homo sapiens, UniProt O95076 139-225, L168Q) (O95076 139-225 L168Q): as the sequence (O95076 139-225) above, with L30Q counted along it

As to ATAATTAT, the binding signal was 12.8 upbm affinity estimate (log intensity, higher = more binding, comparable within an allelic series) in test [1]; 12.1 upbm affinity estimate (log intensity, higher = more binding, comparable within an allelic series) in [2]; 13.7 upbm affinity estimate (log intensity, higher = more binding, comparable within an allelic series) in test [3]; 12.8 upbm affinity estimate (log intensity, higher = more binding, comparable within an allelic series) in test [4]; 12.9 upbm affinity estimate (log intensity, higher = more binding, comparable within an allelic series) in [5]; 11.9 upbm affinity estimate (log intensity, higher = more binding, comparable within an allelic series) in test [6]. For the same sequence, the binding signal in test [7] is 8.72 upbm affinity estimate (log intensity, higher = more binding, comparable within an allelic series); in test [8] it was 9.85 upbm affinity estimate (log intensity, higher = more binding, comparable within an allelic series); in [9], 11.6 upbm affinity estimate (log intensity, higher = more binding, comparable within an allelic series); in test [10], 12.7 upbm affinity estimate (log intensity, higher = more binding, comparable within an allelic series); in test [11], 11.8 upbm affinity estimate (log intensity, higher = more binding, comparable within an allelic series); in test [12], 9.01 upbm affinity estimate (log intensity, higher = more binding, comparable within an allelic series). Moreover, the binding signal in test [13] was 11.5 upbm affinity estimate (log intensity, higher = more binding, comparable within an allelic series); in test [14], 10.8 upbm affinity estimate (log intensity, higher = more binding, comparable within an allelic series); in test [15], 11.2 upbm affinity estimate (log intensity, higher = more binding, comparable within an allelic series); in test [16] it was 10.4 upbm affinity estimate (log intensity, higher = more binding, comparable within an allelic series); in [17], 8.04 upbm affinity estimate (log intensity, higher = more binding, comparable within an allelic series); in test [18], 7.94 upbm affinity estimate (log intensity, higher = more binding, comparable within an allelic series). The binding signal in [19] is 12.5 upbm affinity estimate (log intensity, higher = more binding, comparable within an allelic series); in test [20], 8.79 upbm affinity estimate (log intensity, higher = more binding, comparable within an allelic series).
Take ATTAATTG: the binding signal in [1] was 13 upbm affinity estimate (log intensity, higher = more binding, comparable within an allelic series); in test [2], 12.3 upbm affinity estimate (log intensity, higher = more binding, comparable within an allelic series); in test [3], 13.8 upbm affinity estimate (log intensity, higher = more binding, comparable within an allelic series); in [4] it was 12.9 upbm affinity estimate (log intensity, higher = more binding, comparable within an allelic series); in [5], 13.1 upbm affinity estimate (log intensity, higher = more binding, comparable within an allelic series); in [6], 12.1 upbm affinity estimate (log intensity, higher = more binding, comparable within an allelic series). Besides, the binding signal is 8.48 upbm affinity estimate (log intensity, higher = more binding, comparable within an allelic series) in test [7]; 9.84 upbm affinity estimate (log intensity, higher = more binding, comparable within an allelic series) in test [8]; 11.7 upbm affinity estimate (log intensity, higher = more binding, comparable within an allelic series) in test [9]; 12.7 upbm affinity estimate (log intensity, higher = more binding, comparable within an allelic series) in test [10]; 11.7 upbm affinity estimate (log intensity, higher = more binding, comparable within an allelic series) in test [11]; 9.92 upbm affinity estimate (log intensity, higher = more binding, comparable within an allelic series) in test [12]. Further, the binding signal in [13] was 12 upbm affinity estimate (log intensity, higher = more binding, comparable within an allelic series); in test [14] it was 11 upbm affinity estimate (log intensity, higher = more binding, comparable within an allelic series); in test [15], 11.6 upbm affinity estimate (log intensity, higher = more binding, comparable within an allelic series); in test [16], 10.5 upbm affinity estimate (log intensity, higher = more binding, comparable within an allelic series); in test [17], 8 upbm affinity estimate (log intensity, higher = more binding, comparable within an allelic series); in test [18] it was 8.15 upbm affinity estimate (log intensity, higher = more binding, comparable within an allelic series). Besides, the binding signal was 12.6 upbm affinity estimate (log intensity, higher = more binding, comparable within an allelic series) in test [19] and 8.67 upbm affinity estimate (log intensity, higher = more binding, comparable within an allelic series) in test [20].
Turning to CTTAATTA, the binding signal in test [1] is 13.6 upbm affinity estimate (log intensity, higher = more binding, comparable within an allelic series); in [2] it was 13.2 upbm affinity estimate (log intensity, higher = more binding, comparable within an allelic series); in [3] it was 14.3 upbm affinity estimate (log intensity, higher = more binding, comparable within an allelic series); in test [4], 13.4 upbm affinity estimate (log intensity, higher = more binding, comparable within an allelic series); in test [5], 13.1 upbm affinity estimate (log intensity, higher = more binding, comparable within an allelic series); in test [6], 12.3 upbm affinity estimate (log intensity, higher = more binding, comparable within an allelic series). Further, the binding signal in [7] was 8.7 upbm affinity estimate (log intensity, higher = more binding, comparable within an allelic series); in [8], 10.8 upbm affinity estimate (log intensity, higher = more binding, comparable within an allelic series); in [9], 11.9 upbm affinity estimate (log intensity, higher = more binding, comparable within an allelic series); in test [10], 12.9 upbm affinity estimate (log intensity, higher = more binding, comparable within an allelic series); in test [11], 12.1 upbm affinity estimate (log intensity, higher = more binding, comparable within an allelic series); in test [12], 10.5 upbm affinity estimate (log intensity, higher = more binding, comparable within an allelic series). Moreover, the binding signal in test [13] was 12.1 upbm affinity estimate (log intensity, higher = more binding, comparable within an allelic series); in test [14] it was 11.4 upbm affinity estimate (log intensity, higher = more binding, comparable within an allelic series); in [15], 12.3 upbm affinity estimate (log intensity, higher = more binding, comparable within an allelic series); in test [16] it was 11.1 upbm affinity estimate (log intensity, higher = more binding, comparable within an allelic series); in test [17] it was 8.21 upbm affinity estimate (log intensity, higher = more binding, comparable within an allelic series); in test [18], 8.38 upbm affinity estimate (log intensity, higher = more binding, comparable within an allelic series). Besides, the binding signal in test [19] is 12.9 upbm affinity estimate (log intensity, higher = more binding, comparable within an allelic series); in [20], 8.85 upbm affinity estimate (log intensity, higher = more binding, comparable within an allelic series).
Consider AATTAATT, for which the binding signal in test [1] is 13.4 upbm affinity estimate (log intensity, higher = more binding, comparable within an allelic series); in test [2] it was 12.8 upbm affinity estimate (log intensity, higher = more binding, comparable within an allelic series); in test [3], 14.3 upbm affinity estimate (log intensity, higher = more binding, comparable within an allelic series); in test [4], 13.2 upbm affinity estimate (log intensity, higher = more binding, comparable within an allelic series); in test [5], 13.3 upbm affinity estimate (log intensity, higher = more binding, comparable within an allelic series); in test [6], 12.4 upbm affinity estimate (log intensity, higher = more binding, comparable within an allelic series). Further, the binding signal in test [7] was 8.51 upbm affinity estimate (log intensity, higher = more binding, comparable within an allelic series); in test [8], 10.3 upbm affinity estimate (log intensity, higher = more binding, comparable within an allelic series); in [9], 12 upbm affinity estimate (log intensity, higher = more binding, comparable within an allelic series); in test [10] it was 13 upbm affinity estimate (log intensity, higher = more binding, comparable within an allelic series); in test [11], 12.1 upbm affinity estimate (log intensity, higher = more binding, comparable within an allelic series); in test [12], 10.3 upbm affinity estimate (log intensity, higher = more binding, comparable within an allelic series). In addition, the binding signal in [13] was 12.2 upbm affinity estimate (log intensity, higher = more binding, comparable within an allelic series); in test [14] it was 11.3 upbm affinity estimate (log intensity, higher = more binding, comparable within an allelic series); in test [15], 11.8 upbm affinity estimate (log intensity, higher = more binding, comparable within an allelic series); in test [16], 10.9 upbm affinity estimate (log intensity, higher = more binding, comparable within an allelic series); in test [17], 8.05 upbm affinity estimate (log intensity, higher = more binding, comparable within an allelic series); in [18], 8.57 upbm affinity estimate (log intensity, higher = more binding, comparable within an allelic series). Moreover, the binding signal in test [19] is 13 upbm affinity estimate (log intensity, higher = more binding, comparable within an allelic series); in test [20] it was 8.78 upbm affinity estimate (log intensity, higher = more binding, comparable within an allelic series).

Values taken from paper PMC11006913.
